Source: PubChem BioAssay (NCATS)
Records with an inconclusive call do not appear. Active and inactive are the calls of the source. Calls come from the whole dose curve; as a rule, active = well fitted inhibition curve with a large enough effect; inconclusive = small, poorly fitted or top-dose-only effect; inactive = flat fitted curve, though single readings scatter.

Key:
Assay in all cases: Cytotoxic Profiling of Annotated Libraries Using Quantitative High-Throughput Screening (AID 1296008); note: nearly all actives have a fitted effect of over 60% in size
Settings in all cases: Five cell lines viability, CellTiter-Glo ATP luminescence, 48-72 h; max response: stronger effect = lower value
CRL-7250 = normal cell line; tested on: CRL-7250
Summary of the method: (§1)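 Compounds were pin-transferred onto cells and incubated 48 or 72 hr at 37 degree Celsius, 95% humidity. CellTiter-Glo was added, plates sat 10 min at room temperature, then ATP-coupled luminescence was imaged as the viability read-out.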

HEK293 = tested on: HEK293
Summary of the method: as §1

HaCat = tested on: HaCat
Summary of the method: as §1

KB-3-1 = tested on: KB-3-1
Summary of the method: as §1

NIH3T3 = tested on: NIH3T3
Summary of the method: as §1

Measured: max response
% is set by controls: 0 for no effect and ±100 for the full control effect.

COC(=O)C1C(O)CCC2CN3CCc4c([nH]c5ccccc45)C3CC21 (stereo not given)
inactive: CRL-7250 2.68% | HEK293 | HaCat -7.68% | KB-3-1 9.41% | NIH3T3 -7.25%

COC(=O)C[C@@H]1C(C(=O)O)=CO[C@@H](O[C@@H]2O[C@H](CO)[C@@H](O)[C@H](O)[C@H]2O)/C1=C\COC(=O)/C=C/c1ccc(O)c(OC)c1
inactive: CRL-7250 2.29% | HEK293 -2.42% | HaCat -1.38% | KB-3-1 | NIH3T3

COC(=O)C1=COC(O[C@@H]2O[C@H](CO)[C@@H](O)[C@H](O)[C@H]2O)C2C(C)C(=O)CC12 (stereo not given in full)
inactive: CRL-7250 -2.22% | HEK293 -2% | HaCat -11.3% | KB-3-1 2.31% | NIH3T3

O=C(/C=C/c1ccc(O)c(O)c1)OC[C@H]1O[C@@H](OC2CCCCC2O)[C@H](O)[C@@H](O)[C@@H]1O (stereo not given in full)
inactive: CRL-7250 | HEK293 -0.405% | HaCat | KB-3-1 1.68% | NIH3T3

O=C(NC1CCN(CC(F)(F)F)CC1)c1ccc(-c2cccc(F)c2)nc1
inactive: CRL-7250 | HEK293 -11% | HaCat | KB-3-1 -3.14% | NIH3T3

COc1c2c(c(C)c3c1C(=O)OC3)OC1(C)CC(O)C34OC(O)(CCC3(C)C1C2)OC4(C)C (stereo not given)
inactive: CRL-7250 | HEK293 -9.5% | HaCat | KB-3-1 7.14% | NIH3T3 2.29%

N#Cc1cc(-c2n[nH]c(-c3ccncc3)n2)ccn1
inactive: CRL-7250 -0.428% | HEK293 -15.1% | HaCat | KB-3-1 -1.34% | NIH3T3 0.552%
